Tested on: Plasmodium falciparum NF54 gametocytes
Experiment: viability index relative to DMSO control (fraction); higher = less gametocyte killing
Conditions: 12.5 µM, incubation time: 72 h
How it was run: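 The viability index was calculated as the gametocyte particle count over the plate mean of solvent-only wells. For this, P. falciparum NF54 gametocytes of every stage (I–V) were held with compound at 12.5 µM for 72 hr at 37°C under low oxygen in 384-well plates. MitoTracker Red CMXRos staining for 20 min was followed by transfer of 5 µl into 40 µl of 500 nM dye in serum-free medium, with three fields imaged after 30 min.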

[1] = gametocyte stage: Stage I viability index
[2] = gametocyte stage: Stage II viability index
[3] = gametocyte stage: Stage III viability index
[4] = gametocyte stage: Stage IV viability index
[5] = gametocyte stage: Stage V viability index

Row | SMILES | viability index [1] | viability index [2] | viability index [3] | viability index [4] | viability index [5]
1 | Cc1cc(C)c2nc(N3CCC(C(=O)NCCCN4CCC(N5CCCCC5)CC4)CC3)sc2c1 | 0.0166 | 0.204 | 0.455 | 0.477 | 0.352
2 | Nc1ccc(-c2nc3cc(Oc4ccc(Oc5ccc6[nH]c(-c7ccc(N)cc7)nc6c5)cc4)ccc3[nH]2)cc1 | 0.000874 | 0.0108 | 0.0271 | 0.0253 | 0
3 | COc1ccccc1N=C1C(=O)c2ccccc2C(O)=C1N1CCCCC1 | 0.0188 | 0.0203 | 0.0297 | 0.0699 | 0.0879
4 | COc1ccc(C(=O)Nc2nonc2-c2ccc(OC)c(OC)c2)cc1Cl | 0.564 | 0.401 | 0.487 | 0.568 | 0.736
5 | CCOc1ccc(-n2cc(-c3ccccc3)c3c(SCc4cc(C)ccc4C)ncnc32)cc1 | 1.12 | 0.908 | 0.934 | 1.03 | 1.03
6 | COc1ccccc1CNC(=O)C1c2ccccc2C(=O)N(CC(C)C)C1c1cccs1 (stereo not given) | 0.951 | 0.807 | 1.01 | 0.976 | 1
7 | CCOC(=O)c1cnc2ccc(Cl)cc2c1NCCCN(C)C | 0.309 | 0.59 | 0.989 | 1.03 | 0.844
8 | COc1ccc(-c2cn3c(C(=O)Nc4ccccc4Cl)c(-c4ccccc4)c4c3n2CCCC4)cc1 | 0.673 | 0.531 | 0.719 | 0.794 | 0.779
9 | COc1cccc(NC(=O)[C@H](C(C)C)n2c(=O)[nH]c3ccccc3c2=O)c1 | 0.0552 | 0.0213 | 0.0736 | 0.286 | 0.341
10 | Oc1c2c(nc3ccccc13)CCCC2 | 0.828 | 0.959 | 0.985 | 0.87 | 0.961
11 | O=C(NNc1cc(N2CCCC2)nc(N2CCCC2)n1)c1ccccc1 | 0 | 0.00749 | 0.275 | 0.516 | 0.377
12 | Nc1nc(Nc2cccc(F)c2)nc2ccccc12 | 0.0673 | 0.534 | 0.725 | 0.82 | 0.844
13 | COc1ccc(C)c2sc(N(Cc3cccnc3)C(=O)c3ccc(C#N)cc3)nc12 | 0.441 | 0.704 | 0.95 | 0.794 | 1.01
14 | COc1ccc(-c2nonc2NC(=O)c2cccc(Cl)c2)cc1OC | 0.27 | 0.207 | 0.505 | 0.684 | 0.187
15 | COc1ccc(C2N(C)c3ccccc3N2C)cc1 | 0.939 | 0.93 | 1.01 | 0.964 | 1.07
16 | CCOC(=O)c1cn(CC)c2cc(N(C)CCc3ccc(OC)c(OC)c3)c(F)cc2c1=O | 0.63 | 0.723 | 0.912 | 0.827 | 0.923
17 | CC1CCCCN1CCCNC(=O)c1ccc2c(c1)sc1nc(-c3ccc(F)cc3)cn12 (stereo not given) | 0.113 | 0.443 | 1.05 | 1.2 | 1
18 | COc1cccc(C(=O)Nc2ccc(-c3nc4ccccc4[nH]3)cc2)c1 | 0.295 | 0.595 | 0.852 | 1.03 | 0.883
19 | Cc1c(C)n(CC(O)CNC2CCCCC2C)c2ccccc12 (stereo not given) | 0.0939 | 0.217 | 0.644 | 0.766 | 0.923
20 | Cc1cc(N(C)C)nc(Nc2ccc(NC(=O)Nc3ccccc3)cc2)n1 | 0.00262 | 0.0266 | 0.138 | 0.0285 | 0

Row | SMILES | viability index [1] | viability index [2] | viability index [3] | viability index [4] | viability index [5]
21 | CN(C)c1ccc(-c2nc3cc(N)ccc3[nH]2)cc1 | 0.0873 | 0.566 | 0.962 | 0.939 | 0.725
22 | COc1ccc(C(=O)Nc2ccc(Cl)cc2C(=O)Nc2ccncc2)cc1 | 0.0232 | 0.557 | 0.915 | 0.763 | 0.692
23 | COc1ccc(CCn2c(=N)c(C(=O)NCc3cccnc3)cc3c(=O)n4cccc(C)c4nc32)cc1 | 0.076 | 0.611 | 0.917 | 0.937 | 1.09
24 | COc1ccc(C2C(C(=O)Nc3cccc(OC)c3)c3ccccc3C(=O)N2C2CCCCC2)cc1 (stereo not given) | 0.0691 | 0.0974 | 0.488 | 0.551 | 0.519
25 | CC(=O)Nc1nnc(SCc2c(C)cc(C(C)(C)C)cc2C)s1 | 0.854 | 0.701 | 0.894 | 0.793 | 0.912
26 | CC(C)(C)c1ccc(C2CC3=Nc4ccccc4N(C(=O)c4ccccc4Cl)C(c4ccc(F)cc4)C3=C(O)C2)cc1 (stereo not given) | 0.278 | 0.223 | 0.472 | 0.503 | 0.429
27 | O=C(Nc1ccc(N2CCCCC2)c(Cl)c1)c1ccc(Br)o1 | 0.673 | 0.726 | 0.762 | 0.787 | 0.978
28 | CCCc1c(C)nc2ccc(Br)cc2c1O | 0.777 | 0.706 | 0.893 | 0.965 | 0.753
29 | CN1CCN(c2ccc(Nc3c4ccccc4nc4ccccc34)cc2)CC1 | 0.0453 | 0.0029 | 0.0523 | 0.146 | 0.121
30 | CCCc1c(CC)c(=N)c2ccccc2n1C | 0.815 | 0.952 | 1.09 | 0.951 | 1.1
31 | CN(C)c1ccc(N2C(N)=NC(N)=NC2(C)C)cc1 | 1.05 | 0.931 | 1.04 | 1.05 | 1.21
32 | CCOc1ccc(N2C(N)=NC(N)=NC2(C)C)cc1 | 1.12 | 0.909 | 0.844 | 0.959 | 1.08
33 | Cc1cc(NC(=O)C2c3ccccc3C(=O)N(CC(C)C)C2c2cccs2)no1 (stereo not given) | 0.0387 | 0.0193 | 0.0636 | 0.188 | 0.0879
34 | COc1ccc(C=C2SC(Nc3ccc(F)cc3)=NC2=O)c(OC)c1 | 0.76 | 0.669 | 0.676 | 0.646 | 0.558
35 | O=C(Nc1ccc(N2CCN(Cc3ccccc3)CC2)cc1)c1cccs1 | 0.941 | 0.866 | 0.795 | 0.875 | 1.15
36 | COc1ccc2nc(C)cc(Nc3cccc(O)c3)c2c1 | 0.105 | 0.564 | 0.896 | 0.991 | 1.1
37 | CCN1CCN(c2cc(C)c3cc(NC(=O)c4ccc(OC)c(OC)c4)ccc3n2)CC1 | 0.33 | 0.677 | 1.04 | 0.818 | 0.901
38 | COc1cc2c(cc1OC)C1=NNC(=O)C1=NC(C)(C)C2 | 0.00884 | 0.0058 | 0.0707 | 0.109 | 0.011
39 | CC1CC(C)CN(C(=O)c2ccc(Cl)cc2Cl)C1 (stereo not given) | 0.95 | 0.871 | 0.962 | 0.951 | 1.01
40 | COc1ccc(Nc2cc(C)nc(NCc3ccccc3)n2)cc1 | 0.0594 | 0.319 | 0.487 | 0.589 | 0.481

Row | SMILES | viability index [1] | viability index [2] | viability index [3] | viability index [4] | viability index [5]
41 | O=C1c2ccccc2-c2nnc(-c3ccc(Br)cc3)cc21 | 0.844 | 0.875 | 0.783 | 0.873 | 0.87
42 | Oc1c(CN2CCN(c3ccccc3F)CC2)cc(Br)c2cccnc12 | 0.0376 | 0.0566 | 0.0353 | 0.0253 | 0.026
43 | Cc1ccc(CSCc2ccc(C(=O)NC3CC3)o2)cc1 | 0.678 | 0.965 | 1.07 | 0.924 | 0.978
44 | CC1=C(CC(=O)c2cccc([N+](=O)[O-])c2)C(=O)c2ccccc2C1=O | 0.00612 | 0.00167 | 0.0706 | 0.196 | 0.234
45 | CCOc1ccc2nc(C)cc(Nc3ccc(Br)cc3)c2c1 | 0.152 | 0.407 | 0.828 | 0.851 | 0.818
46 | O=C(Nc1ccc(F)c(Cl)c1)Nc1ccc(Cl)c(Cl)c1 | 0.0409 | 0.0309 | 0.0835 | 0.17 | 0.165
47 | O=C(Nc1ccccc1O)c1ccc(-c2ccc(Cl)cc2Cl)o1 | 0.0166 | 0.0976 | 0.6 | 0.653 | 0.736
48 | CCN(CC)c1ccc(NC(=O)c2cccs2)cc1 | 0.716 | 0.659 | 0.758 | 0.936 | 1.04
49 | CCOC(=O)c1cn(CC)c2cc(N3CCCCC3)c(F)cc2c1=O | 0.592 | 0.9 | 0.81 | 0.769 | 0.791
50 | COc1ccc(C2c3ccc4ccccc4c3Oc3ncn(CCCn4ccnc4)c(=N)c32)cc1OC (stereo not given) | 0.0122 | 0.231 | 0.441 | 0.547 | 0.429
51 | OC1=C2C(=Nc3ccccc3SC2c2ccc(Br)cc2)c2ccccc21 (stereo not given) | 0.755 | 0.751 | 1.04 | 0.801 | 0.857
52 | COc1ccc(CCN2C(=O)c3[nH]nc(-c4cc(Cl)c(C)cc4O)c3C2c2ccccc2F)cc1 (stereo not given) | 0.083 | 0.29 | 0.6 | 0.665 | 0.675
53 | CCC(C)NCC(O)(c1ccc(Cl)cc1)c1ccc(Cl)cc1 (stereo not given) | 0.0354 | 0.0657 | 0.378 | 0.584 | 0.615
54 | CCN(CC)c1cc(C)c2cc(NC(=O)c3cccc(OC)c3)ccc2n1 | 0.154 | 0.563 | 0.864 | 0.967 | 1.01
55 | CCOc1cccc2sc(N(Cc3cccnc3)C(=O)C3CCCCC3)nc12 | 0.478 | 0.691 | 1.09 | 0.951 | 0.989
56 | COc1ccc(C2NCCc3c2[nH]c2ccccc32)cc1CN1CCN(c2ccc(F)cc2)CC1 (stereo not given) | 0.0297 | 0.0183 | 0.0204 | 0.0222 | 0.0519
57 | COc1ccc(NC(=O)C2c3ccccc3C(=O)N(CC(C)C)C2c2cccs2)cc1 (stereo not given) | 0.0343 | 0.0087 | 0.0354 | 0.216 | 0.0549
58 | N#Cc1nc(Cc2cccc3ccccc23)oc1N1CCN(C(c2ccccc2)c2ccccc2)CC1 | 1.12 | 0.93 | 1.23 | 0.968 | 1.16
59 | CCCCN(CCCC)S(=O)(=O)c1ccc(NC(=O)c2ccco2)cc1 | 0.943 | 0.963 | 0.951 | 0.842 | 0.831
60 | O=C(Nc1cccc(C(F)(F)F)c1)c1cc(Cl)ccc1O | 0.00552 | 0.00676 | 0.0184 | 0.0669 | 0.11

From the supplement of paper PMC4723716
